We go through 14 compounds from PubChem BioAssay (EPA / NIEHS).

Inconclusive results are not listed. Calls of active or inactive are those of the source. How the source made its calls, unless noted: active means hit-call score of the fitted dose curve at least 0.9, where 1 is the maximum; inconclusive means response in the unintended direction; inactive means score below 0.9.

Experiment [1] addresses bovine Estrogen Receptor (ER), ESR1 (gene 407238) (UniProt P49884). Nature of the experiment: NVS_NR_bER: NovaScreen (NVS) Nuclear Receptor Binding Assay for bovine Estrogen Receptor (ER) (AID 2283345).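 Further: actives lower the bound radioligand count which means they displace the ER ligand.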 The essentials:
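Cell-free radioligand binding with bovine uterine membrane extracts, read 18 hours after dosing by scintillation counting. Loss of signal versus DMSO baseline indicates displacement. Primary screen run in duplicate at 25 uM, actives followed in concentration series.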

Experiment [2] deals with Estrogen receptor (Homo sapiens) (UniProt P03372). The experiment can be described thus: NVS_NR_hER: NovaScreen (NVS) Nuclear Receptor Binding Assay for human Estrogen Receptor (ER) (AID 2283348). In a few lines:
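MCF7-derived receptor extract, radiolabelled ligand, competitive displacement. Read: scintillation counts at 18 h. DMSO = negative control/baseline. Primary 25 uM duplicate; follow-up concentration–response.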

For experiment [3] the target is unchanged. Nature of the experiment: OT_ER_ERaERa_1440: Odyssey Thera (OT) 24-hour HEK293T Protein-Complementation Assay for Estrogen Receptor-alpha/-alpha Homodimer (AID 2283349).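 Further: hits raise fluorescence above DMSO for agonists and antagonists alike.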 In a few lines: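 Cells (HEK293T) carrying the fragment-tagged ERα LBD (aa 310-547) pair are treated with chemical for 24 hours. Nuclear and/or cytoplasmic fluorescence is then quantified on a laser scanning cytometer. Activity is scored as signal gain against DMSO.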

Experiment [4] shares this target. The experiment can be described thus: OT_ER_ERaERa_0480: Odyssey Thera (OT) 8-hour HEK293T Protein-Complementation Assay for Estrogen Receptor-alpha/-alpha Homodimer (AID 2283351).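 Further: rise in fluorescence from reassembled reporter fragments on ERα LBD homodimer in nucleus or whole cell.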 The essentials: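 HEK293T cells stably expressing a PCA pair of ER alpha LBD (residues 310-547) were dosed for 8 hours. The gain in fluorescence intensity, nuclear for agonists and whole-cell for antagonists, was measured by laser scanning cytometry against DMSO vehicle.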

Experiment [5] addresses Estrogen receptor (Homo sapiens) + Estrogen receptor beta (Homo sapiens) (UniProt P03372+Q92731). Nature of the experiment: OT_ER_ERaERb_0480: Odyssey Thera (OT) 8-hour HEK293T Protein-Complementation Assay for Estrogen Receptor-alpha/-beta Heterodimer (AID 2283352). The essentials:
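Increase in mean fluorescence intensity, measured by laser scanning plate cytometry, reported ER-alpha/ER-beta LBD complementation in HEK293T cells after 8 h chemical exposure. DMSO served as baseline; basal signal is low, punctate and cytoplasmic.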

For experiment [6], the target named is Glutamate receptor ionotropic, kainate 1 (Rattus norvegicus) (UniProt P22756). Nature of the experiment: NVS_IC_rKAR: NovaScreen (NVS) Ion Channel Assay for rat Kainic Acid Receptors (KAR) (AID 2283334; active means hit-call score of the fitted dose curve at least 0.9, where 1 is the maximum; inactive means score below 0.9). In a few lines: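 Rat forebrain membrane preparation incubated 1 h with radioligand and test chemical; bound signal read by filtration and scintillation. Single-concentration screen at 25 uM, then concentration series to 50 uM maximum.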
Chain of Glutamate receptor ionotropic, kainate 1 (Rattus norvegicus) (P22756 whole entry, looked up): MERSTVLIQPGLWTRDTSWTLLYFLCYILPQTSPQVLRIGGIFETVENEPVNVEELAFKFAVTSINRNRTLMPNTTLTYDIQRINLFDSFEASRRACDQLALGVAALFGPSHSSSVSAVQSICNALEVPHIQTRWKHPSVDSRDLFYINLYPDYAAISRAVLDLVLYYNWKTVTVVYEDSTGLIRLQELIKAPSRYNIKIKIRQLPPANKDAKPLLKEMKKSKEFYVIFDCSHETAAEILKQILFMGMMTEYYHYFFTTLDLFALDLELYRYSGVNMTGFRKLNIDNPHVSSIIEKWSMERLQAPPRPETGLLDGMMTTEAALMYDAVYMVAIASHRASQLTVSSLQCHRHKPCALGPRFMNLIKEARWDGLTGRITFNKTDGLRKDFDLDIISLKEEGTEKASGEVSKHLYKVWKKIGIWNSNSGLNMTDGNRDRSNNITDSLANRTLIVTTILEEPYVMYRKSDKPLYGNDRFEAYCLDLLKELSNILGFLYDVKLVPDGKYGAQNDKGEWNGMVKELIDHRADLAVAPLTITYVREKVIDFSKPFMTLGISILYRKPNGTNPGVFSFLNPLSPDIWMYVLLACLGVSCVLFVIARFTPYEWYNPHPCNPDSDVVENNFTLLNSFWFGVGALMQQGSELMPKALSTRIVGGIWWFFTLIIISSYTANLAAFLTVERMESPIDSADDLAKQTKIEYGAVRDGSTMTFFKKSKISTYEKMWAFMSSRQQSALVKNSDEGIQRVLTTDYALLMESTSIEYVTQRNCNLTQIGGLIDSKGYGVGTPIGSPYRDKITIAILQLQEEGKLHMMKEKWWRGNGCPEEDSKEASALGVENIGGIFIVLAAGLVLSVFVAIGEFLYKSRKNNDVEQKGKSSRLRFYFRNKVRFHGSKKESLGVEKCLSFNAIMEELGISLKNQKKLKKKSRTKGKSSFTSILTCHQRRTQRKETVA

Experiment [7] deals with chimpanzee Androgen Receptor (AR), AR (gene 747460) (UniProt O97775). The experiment can be described thus: NVS_NR_cAR: NovaScreen (NVS) Nuclear Receptor Binding Assay for chimpanzee Androgen Receptor (AR) (AID 2283346).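 Further: radioligand displacement from AR measured by scintillation counting in a cell-free assay; a loss of bound radioligand signal versus DMSO counts as binding.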 The essentials:
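Radioligand binding to chimpanzee AR expressed in Sf9/Sf21 cells, cell-free, measured 72 h after dosing by lysate-based scintillation counting. Loss of signal vs DMSO; initial duplicate screen at 25 uM, actives retested in concentration series.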

In experiment [8] the target is bovine Gamma-Aminobutyric Acid Type A Receptor Agonist (GABAR Agonist), GABRA1 (gene 780973) (UniProt P08219). Nature of the experiment: NVS_LGIC_bGABAR_Agonist: NovaScreen (NVS) Ligand-Gated Ion Channel Assay for bovine Gamma-Aminobutyric Acid Type A Receptor Agonist (GABAR Agonist) (AID 2283338). In a few lines:
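Radioligand binding to bovine cerebellar membranes in agonist format, read by filter-based scintillation counting after 1 h. Primary screen in duplicate at 25 uM, with actives followed in concentration series. Gain of signal versus DMSO.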

The subject of experiment [9] is guinea pig Histamine Receptor (H2), gene 100729734. The experiment can be described thus: NVS_GPCR_gH2: NovaScreen (NVS) G Protein-Coupled Receptor Assay for guinea pig Histamine Receptor (H2) (AID 2283342). In a few lines: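 Guinea pig striatal membrane preparation with specific radioligand; bound counts measured by filtration and scintillation 1 h post-dosing, DMSO as baseline. Chemicals passing a 25 uM duplicate screen were titrated to a 50 uM maximum.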

Experiment [10] deals with rat Peripheral-type Benzodiazepine Receptor (PBR), Tspo (gene 24230) (UniProt P16257). The experiment can be described thus: NVS_MP_rPBR: NovaScreen (NVS) Membrane Protein Assay for rat Peripheral-type Benzodiazepine Receptor (PBR) (AID 2283335). In a few lines: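 Competitive displacement of specific radioligand from rat kidney membrane PBR, read by filtration and scintillation after 1 h. Compounds first tested at 25 uM in duplicate, then in concentration series; signal loss relative to DMSO.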
Chain of rat Peripheral-type Benzodiazepine Receptor (PBR), Tspo (gene 24230) (P16257 whole entry, looked up): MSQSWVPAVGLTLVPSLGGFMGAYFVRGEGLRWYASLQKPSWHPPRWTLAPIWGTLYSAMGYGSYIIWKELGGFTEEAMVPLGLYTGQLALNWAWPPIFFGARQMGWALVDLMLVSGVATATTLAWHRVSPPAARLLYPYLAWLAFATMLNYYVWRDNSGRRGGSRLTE

Experiment [11] deals with Androgen Receptor/SRC-1 Co-activator, AR (gene 367) (UniProt P10275). Nature of the experiment: OT_AR_ARSRC1_0960: Odyssey Thera (OT) 16-hour HEK293T Protein-Complementation Assay for Androgen Receptor/SRC-1 Co-activator (AID 2283353).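 Further: actives raise the signal above DMSO so potency reflects increased AR and SRC-1 complex.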 In a few lines:
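Endpoint is gain-of-signal N/C fluorescence ratio in the 488 nm channel versus DMSO, from at least 400 cells per image, measured 16 h post-dosing. Cells: HEK293T stably carrying split-Venus AR/SRC-1 complementation constructs.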

Experiment [12] is described as follows: NVS_IC_rCaBTZCHL: NovaScreen (NVS) Ion Channel Assay for Calcium Channel, Type L, Benzothiazepine Site (CaBTZCHL) (AID 2283337). The essentials: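 Rat cortical membrane preparation incubated 1.5 h with compound and benzothiazepine-site radioligand; loss of filter-bound counts versus DMSO marks displacement. Initial duplicate testing at 25 uM, actives followed up in concentration series.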

For experiment [13], the target named is human Constitutive Androstane Receptor (CAR), NR1I3 (gene 9970) (UniProt Q14994). The experiment can be described thus: NVS_NR_hCAR_Antagonist: NovaScreen (NVS) Nuclear Receptor Binding Assay for human Constitutive Androstane Receptor Antagonism (CAR) (AID 2283344). In a few lines:
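Single 25 uM duplicate primary screen, with concentration-series follow-up on actives. Cell-free binding format run in antagonist mode, TR-FRET signal taken 1 h post-dose; activity is signal loss relative to DMSO.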

Chain of Estrogen receptor (Homo sapiens) (P03372 whole entry, looked up): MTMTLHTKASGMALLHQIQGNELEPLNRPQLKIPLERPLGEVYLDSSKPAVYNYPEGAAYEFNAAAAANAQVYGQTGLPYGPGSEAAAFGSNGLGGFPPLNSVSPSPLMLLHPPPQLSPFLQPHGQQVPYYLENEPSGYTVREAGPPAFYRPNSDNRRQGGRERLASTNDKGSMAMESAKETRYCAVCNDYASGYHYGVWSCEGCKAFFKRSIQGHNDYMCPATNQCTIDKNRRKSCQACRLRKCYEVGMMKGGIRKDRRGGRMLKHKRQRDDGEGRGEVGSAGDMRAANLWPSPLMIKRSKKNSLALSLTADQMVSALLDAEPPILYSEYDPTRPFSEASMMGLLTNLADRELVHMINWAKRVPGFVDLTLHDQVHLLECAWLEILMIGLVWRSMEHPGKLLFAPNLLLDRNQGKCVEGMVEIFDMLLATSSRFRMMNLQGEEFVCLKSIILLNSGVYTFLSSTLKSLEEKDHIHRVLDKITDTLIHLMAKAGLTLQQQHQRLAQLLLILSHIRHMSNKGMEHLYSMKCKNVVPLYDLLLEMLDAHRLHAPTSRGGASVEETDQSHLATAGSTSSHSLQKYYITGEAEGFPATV
Chain of Estrogen receptor (Homo sapiens) + Estrogen receptor beta (Homo sapiens) (P03372 whole entry, looked up, the tested form may be a part): as the sequence (P03372 whole entry, looked up) above
Chain of Estrogen receptor (Homo sapiens) + Estrogen receptor beta (Homo sapiens) (Q92731 whole entry, looked up, the tested form may be a part): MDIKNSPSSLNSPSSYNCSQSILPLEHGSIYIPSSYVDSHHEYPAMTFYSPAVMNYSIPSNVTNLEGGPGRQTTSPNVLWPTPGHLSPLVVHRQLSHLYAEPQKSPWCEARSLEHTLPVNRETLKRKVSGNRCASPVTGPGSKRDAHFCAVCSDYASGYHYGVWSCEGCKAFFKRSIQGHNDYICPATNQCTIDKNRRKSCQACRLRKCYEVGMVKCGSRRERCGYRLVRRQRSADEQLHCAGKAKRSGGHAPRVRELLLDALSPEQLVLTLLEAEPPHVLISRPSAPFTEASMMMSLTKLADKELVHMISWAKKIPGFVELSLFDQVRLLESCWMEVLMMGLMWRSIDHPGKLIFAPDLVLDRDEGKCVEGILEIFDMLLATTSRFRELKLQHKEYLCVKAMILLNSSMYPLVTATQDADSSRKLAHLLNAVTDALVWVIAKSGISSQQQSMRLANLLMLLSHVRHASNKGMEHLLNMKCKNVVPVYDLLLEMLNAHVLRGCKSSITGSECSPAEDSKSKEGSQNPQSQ
Chain of bovine Estrogen Receptor (ER), ESR1 (gene 407238) (P49884 whole entry, looked up): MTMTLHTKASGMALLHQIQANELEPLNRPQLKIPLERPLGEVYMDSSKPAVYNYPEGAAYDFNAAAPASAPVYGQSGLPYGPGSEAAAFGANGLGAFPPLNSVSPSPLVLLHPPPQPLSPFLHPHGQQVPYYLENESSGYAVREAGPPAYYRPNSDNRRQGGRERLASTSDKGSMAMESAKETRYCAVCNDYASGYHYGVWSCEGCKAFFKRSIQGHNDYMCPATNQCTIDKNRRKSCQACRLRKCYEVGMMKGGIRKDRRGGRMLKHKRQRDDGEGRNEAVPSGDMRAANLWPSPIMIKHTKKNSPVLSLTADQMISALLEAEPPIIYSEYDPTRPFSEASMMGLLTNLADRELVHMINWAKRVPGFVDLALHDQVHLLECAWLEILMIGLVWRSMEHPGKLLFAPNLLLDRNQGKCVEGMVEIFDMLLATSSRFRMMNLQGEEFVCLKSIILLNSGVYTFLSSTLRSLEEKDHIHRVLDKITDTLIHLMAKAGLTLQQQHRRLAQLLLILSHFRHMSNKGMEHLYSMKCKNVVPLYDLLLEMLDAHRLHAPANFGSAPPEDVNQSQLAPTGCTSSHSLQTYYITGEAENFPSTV
Chain of Androgen Receptor/SRC-1 Co-activator, AR (gene 367) (P10275 whole entry, looked up): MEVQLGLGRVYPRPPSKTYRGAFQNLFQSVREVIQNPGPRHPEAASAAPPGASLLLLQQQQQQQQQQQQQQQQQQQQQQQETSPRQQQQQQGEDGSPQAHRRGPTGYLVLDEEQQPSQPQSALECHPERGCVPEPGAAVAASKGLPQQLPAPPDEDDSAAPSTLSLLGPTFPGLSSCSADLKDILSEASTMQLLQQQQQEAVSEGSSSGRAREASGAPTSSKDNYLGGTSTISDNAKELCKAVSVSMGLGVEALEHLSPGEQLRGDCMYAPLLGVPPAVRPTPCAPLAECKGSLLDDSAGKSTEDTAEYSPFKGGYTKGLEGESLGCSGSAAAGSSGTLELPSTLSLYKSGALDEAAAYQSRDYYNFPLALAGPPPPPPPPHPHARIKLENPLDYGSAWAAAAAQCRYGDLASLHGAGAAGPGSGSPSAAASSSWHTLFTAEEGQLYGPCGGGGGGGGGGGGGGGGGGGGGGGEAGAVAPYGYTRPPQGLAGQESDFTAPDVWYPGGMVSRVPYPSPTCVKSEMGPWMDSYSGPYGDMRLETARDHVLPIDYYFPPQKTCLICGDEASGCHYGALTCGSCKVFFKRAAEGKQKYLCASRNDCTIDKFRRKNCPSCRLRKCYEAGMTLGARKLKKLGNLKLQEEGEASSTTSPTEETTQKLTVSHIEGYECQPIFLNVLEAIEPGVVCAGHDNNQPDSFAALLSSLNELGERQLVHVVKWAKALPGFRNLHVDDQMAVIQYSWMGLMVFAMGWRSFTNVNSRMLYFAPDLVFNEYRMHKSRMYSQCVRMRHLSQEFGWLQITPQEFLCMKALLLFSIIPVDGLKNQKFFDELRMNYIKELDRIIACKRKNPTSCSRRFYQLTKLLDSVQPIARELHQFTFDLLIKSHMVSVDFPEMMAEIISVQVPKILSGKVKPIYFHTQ
Chain of bovine Gamma-Aminobutyric Acid Type A Receptor Agonist (GABAR Agonist), GABRA1 (gene 780973) (P08219 whole entry, looked up): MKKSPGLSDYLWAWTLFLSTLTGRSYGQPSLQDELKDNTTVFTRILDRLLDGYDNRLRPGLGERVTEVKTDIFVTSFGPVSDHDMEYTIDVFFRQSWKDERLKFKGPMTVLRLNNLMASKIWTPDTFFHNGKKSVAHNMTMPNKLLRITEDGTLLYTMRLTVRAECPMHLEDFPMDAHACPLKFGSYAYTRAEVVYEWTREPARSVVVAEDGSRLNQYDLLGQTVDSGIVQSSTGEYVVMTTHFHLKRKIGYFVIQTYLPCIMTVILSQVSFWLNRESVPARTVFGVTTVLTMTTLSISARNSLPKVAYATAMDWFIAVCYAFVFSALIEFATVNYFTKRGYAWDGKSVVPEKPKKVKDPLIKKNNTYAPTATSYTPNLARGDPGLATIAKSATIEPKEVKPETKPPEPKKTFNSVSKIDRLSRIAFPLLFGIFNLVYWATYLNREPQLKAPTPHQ
Chain of human Constitutive Androstane Receptor (CAR), NR1I3 (gene 9970) (Q14994 whole entry, looked up): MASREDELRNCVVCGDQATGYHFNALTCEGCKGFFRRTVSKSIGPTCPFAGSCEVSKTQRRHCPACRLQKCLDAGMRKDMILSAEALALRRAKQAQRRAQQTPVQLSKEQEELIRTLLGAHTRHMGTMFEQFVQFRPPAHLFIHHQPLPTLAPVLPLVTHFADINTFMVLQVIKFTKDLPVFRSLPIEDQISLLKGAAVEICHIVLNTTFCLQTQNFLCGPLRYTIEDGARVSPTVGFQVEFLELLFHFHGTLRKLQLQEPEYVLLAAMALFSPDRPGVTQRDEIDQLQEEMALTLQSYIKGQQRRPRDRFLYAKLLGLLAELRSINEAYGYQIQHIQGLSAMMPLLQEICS

The term AC50 denotes the concentration at which the activity in the assay is half-maximal. `OCC(CO)(CO)CO`: the outcome in [1], in experiment [3], in [4] and in experiment [5] was inactive. Also, the half-maximal activity concentration (AC50) in [2] is 3.49 µM (active).

For the compound `O=C(O)c1cccc(C[C@@H]2COc3ccc(OCc4nc5cc(F)ccc5s4)cc3[C@@H]2O)c1`, the outcome in [6], in experiment [1], in experiment [3] and in [4] was inactive. For the same compound, the AC50 in experiment [7] was 20.8 µM (active).

Consider `CCc1ccc(O)c(C(C)(C)C)c1`, for which the call in [8], in experiment [2], in [3], in experiment [4] and in [5] was inactive.

With `Cc1ncc([C@@H](CCCCCCc2ccc3c(n2)NCCC3)CC(=O)O)cn1`, the AC50 in [9] is 25 µM (active). Moreover, the result in [3], in [4] and in [5] was inactive.

For `CCN(CC)C(=S)SSC(=S)N(CC)CC`, the figures for the AC50 in [10] and in experiment [11] were 310 nM (active) and 59.6 µM (active), respectively. In addition, the call in [2], in experiment [3], in [4] and in [5] was inactive.

Regarding `OC[C@H]1O[C@@H]2O[C@H]3[C@H](O)[C@@H](O)[C@@H](O[C@H]4[C@H](O)[C@@H](O)[C@@H](O[C@H]5[C@H](O)[C@@H](O)[C@@H](O[C@H]6[C@H](O)[C@@H](O)[C@@H](O[C@H]7[C@H](O)[C@@H](O)[C@@H](O[C@H]1[C@H](O)[C@H]2O)O[C@@H]7CO)O[C@@H]6CO)O[C@@H]5CO)O[C@@H]4CO)O[C@@H]3CO`, the AC50 in experiment [1] is 1.18 µM (active); in experiment [2], 0.472 µM (active). Moreover, the result in experiment [3], in [4] and in experiment [5] was inactive.

With `CCCCCCCCN(C)C`, the outcome in experiment [12], in experiment [3] and in experiment [4] was inactive.

Turning to `CCCCCCCCCCCCCCCCOS(=O)(=O)O`, the compound was called inactive in experiment [13], in experiment [3], in [4], in experiment [5] and in [11].

Take `CCn1nc(C)c2c1C(=O)NCC(c1ccc(O)cc1)=N2`: the outcome in [12], in experiment [9], in [3], in experiment [4] and in experiment [5] was inactive.

As for `COc1cc2c(c(OC)c1OC)-c1ccc(OC)c(=O)cc1[C@@H](NC(C)=O)CC2`, the compound was classed as inactive in experiment [6], in experiment [3], in experiment [4] and in [5]. Besides, in experiment [11], the concentration at half-maximal activity (AC50) is 0.133 µM (active).

As to `NC(=O)N1c2ccccc2C=Cc2ccccc21`, the call in experiment [8], in [1], in [3], in experiment [4] and in experiment [5] was inactive.

For `CCCCCCCCCC`, the compound was classed as inactive in experiment [1], in [3], in experiment [4] and in experiment [5].

As to `Cc1cccc(O)c1C`, the outcome in experiment [1], in experiment [2], in [3], in experiment [4] and in experiment [5] was inactive.

Regarding `CCCCC(CC)C(=O)OCCOCCOCCOC(=O)C(CC)CCCC` (centres undefined), the call in experiment [13], in experiment [1], in experiment [2], in [3], in experiment [4] and in experiment [5] was inactive. Besides, in experiment [11], the compound was called inactive.
